About 2,000 (36%) of roughly 5,500 compounds were called active. Another 18% or so got no clear call; they are omitted. Rule as the data show it: active = normalized growth mostly below about 0.91 (no sharp cut-off); inconclusive = no clear call, values can overlap the other calls; inactive = mostly above about 0.92. Some of the results follow.
Test: chemical genetic growth profiling, strain panel (AID 1159580);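 also: tested at 20 µM; growth read once vehicle control cultures reached saturation at 30 °C; 1 = growth at the plate median or of vehicle wells; lower values mean less growth of the strain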
Settings: growth OD

Measured: normalized growth

CC(Oc1ccccc1)C(=O)N[C@@H]1C(=O)N2[C@@H]1SC(C)(C)[C@@H]2C(=O)O (some centres not stated)
inactive: S. cerevisiae deletion strains, locus YJR075W, strain HOC1, stronger effect = lower value 1.01 | S. cerevisiae deletion strains, locus YKL009W, strain mrt4, stronger effect = lower value 0.995 | S. cerevisiae deletion strains, locus YKL068W, stronger effect = lower value 1.01 | S. cerevisiae deletion strains, locus YKL085W, strain MDH1 (second series), stronger effect = lower value 1 | S. cerevisiae deletion strains, locus YKL085W, strain MDH1, stronger effect = lower value 1 | S. cerevisiae deletion strains, locus YKL160W, strain elf1, stronger effect = lower value 0.985 | S. cerevisiae deletion strains, locus YKL190W, strain CNB1, stronger effect = lower value 1.01 | S. cerevisiae deletion strains, locus YKR001C, strain vps1, stronger effect = lower value 1.02 | S. cerevisiae deletion strains, locus YKR026C, strain gcn3, stronger effect = lower value 0.993 | S. cerevisiae deletion strains, locus YKR091W, strain srl3, stronger effect = lower value 0.993 | S. cerevisiae deletion strains, locus YLL001W, strain dnm1, stronger effect = lower value 0.983 | S. cerevisiae deletion strains, locus YLL026W, stronger effect = lower value 0.998 | S. cerevisiae deletion strains, locus YLL041C, strain sdh2, stronger effect = lower value 0.992 | S. cerevisiae deletion strains, locus YLR027C, strain aat2, stronger effect = lower value 1 | S. cerevisiae deletion strains, locus YLR039C, strain RIC1, stronger effect = lower value 1.02 | S. cerevisiae deletion strains, locus YLR058C, strain SHM2, stronger effect = lower value 1.01 | S. cerevisiae deletion strains, locus YLR102C, strain apc9, stronger effect = lower value 1.02 | S. cerevisiae deletion strains, locus YLR113W, strain HOG1, stronger effect = lower value 1.01 | S. cerevisiae deletion strains, locus YLR221C, strain rsa3, stronger effect = lower value 0.981 | S. cerevisiae deletion strains, locus YLR258W, strain gsy2, stronger effect = lower value 0.986 | S. cerevisiae deletion strains, locus YLR262C, strain YPT6 (second series), stronger effect = lower value 1.01 | S. cerevisiae deletion strains, locus YLR262C, strain YPT6, stronger effect = lower value 1.04 | S. cerevisiae deletion strains, locus YLR268W, strain sec22, stronger effect = lower value 1.03 | S. cerevisiae deletion strains, locus YLR320W, strain mms22, stronger effect = lower value 0.984 | S. cerevisiae deletion strains, locus YLR330W, strain CHS5, stronger effect = lower value 1.01 | S. cerevisiae deletion strains, locus YLR342W, strain FKS1 (second series), stronger effect = lower value 1 | S. cerevisiae deletion strains, locus YLR342W, strain FKS1, stronger effect = lower value 1 | S. cerevisiae deletion strains, locus YLR357W, strain rsc2, stronger effect = lower value 0.978 | S. cerevisiae deletion strains, locus YLR370C, strain arc18, stronger effect = lower value 0.992 | S. cerevisiae deletion strains, locus YLR371W, strain rom2, stronger effect = lower value 1.02 | S. cerevisiae deletion strains, locus YLR384C, strain iki3, stronger effect = lower value 0.992 | S. cerevisiae deletion strains, locus YLR418C, strain cdc73, stronger effect = lower value 1.04 | S. cerevisiae deletion strains, locus YML016C, strain PPZ1, stronger effect = lower value 1.02 | S. cerevisiae deletion strains, locus YML032C, strain rad52, stronger effect = lower value 1.02 | S. cerevisiae deletion strains, locus YML120C, strain ndi1, stronger effect = lower value 0.985 | S. cerevisiae deletion strains, locus YML124C, strain tub3, stronger effect = lower value 1.02 | S. cerevisiae deletion strains, locus YMR058W, strain fet3, stronger effect = lower value 1 | S. cerevisiae deletion strains, locus YMR078C, strain ctf18, stronger effect = lower value 1.03 | S. cerevisiae deletion strains, locus YMR125W, strain sto1, stronger effect = lower value 0.992 | S. cerevisiae deletion strains, locus YMR129W, stronger effect = lower value 0.99 | S. cerevisiae deletion strains, locus YMR205C, strain PFK2, stronger effect = lower value 0.995 | S. cerevisiae deletion strains, locus YMR223W, strain ubp8, stronger effect = lower value 1.01 | S. cerevisiae deletion strains, locus YMR231W, strain pep5, stronger effect = lower value 1 | S. cerevisiae deletion strains, locus YMR263W, strain SAP30, stronger effect = lower value 1.01 | S. cerevisiae deletion strains, locus YMR307W, strain GAS1, stronger effect = lower value 1.02 | S. cerevisiae deletion strains, locus YNL067W, strain RPL9B, stronger effect = lower value 1.01 | S. cerevisiae deletion strains, locus YNL071W, strain lat1, stronger effect = lower value 0.996 | S. cerevisiae deletion strains, locus YNL128W, strain TEP1, stronger effect = lower value 1.02 | S. cerevisiae deletion strains, locus YNL153C, strain GIM3, stronger effect = lower value 1.01 | S. cerevisiae deletion strains, locus YNL183C, strain NPR1, stronger effect = lower value 0.972 | S. cerevisiae deletion strains, locus YNL209W, strain ssb2, stronger effect = lower value 0.996 | S. cerevisiae deletion strains, locus YNL233W, strain BNI4, stronger effect = lower value 1.02 | S. cerevisiae deletion strains, locus YNL248C, strain rpa49, stronger effect = lower value 0.991 | S. cerevisiae deletion strains, locus YNL250W, strain rad50, stronger effect = lower value 1.03 | S. cerevisiae deletion strains, locus YNL271C, strain bni1, stronger effect = lower value 1.02 | S. cerevisiae deletion strains, locus YNL298W, strain CLA4, stronger effect = lower value 1.03 | S. cerevisiae deletion strains, locus YNL307C, strain MCK1, stronger effect = lower value 1.03 | S. cerevisiae deletion strains, locus YNL322C, strain KRE1 (second series), stronger effect = lower value 1.01 | S. cerevisiae deletion strains, locus YNL322C, strain KRE1, stronger effect = lower value 1.01 | S. cerevisiae deletion strains, locus YNR049C, strain mso1, stronger effect = lower value 0.992 | S. cerevisiae deletion strains, locus YNR052C, strain pop2, stronger effect = lower value 1.02 | S. cerevisiae deletion strains, locus YOL006C, strain TOP1, stronger effect = lower value 1.05 | S. cerevisiae deletion strains, locus YOL012C, strain htz1 1.34 | S. cerevisiae deletion strains, locus YOL147C, strain pex11, stronger effect = lower value 1.02 | S. cerevisiae deletion strains, locus YOR001W, strain rrp6, stronger effect = lower value 1 | S. cerevisiae deletion strains, locus YOR061W, strain CKA2, stronger effect = lower value 1.02 | S. cerevisiae deletion strains, locus YOR069W, strain VPS5, stronger effect = lower value 1.01 | S. cerevisiae deletion strains, locus YOR070C, strain gyp1, stronger effect = lower value 0.992 | S. cerevisiae deletion strains, locus YOR080W, strain dia2, stronger effect = lower value 0.988 | S. cerevisiae deletion strains, locus YOR083W, strain WHI5, stronger effect = lower value 0.984 | S. cerevisiae deletion strains, locus YOR106W, strain vam3, stronger effect = lower value 0.979 | S. cerevisiae deletion strains, locus YOR136W, strain idh2, stronger effect = lower value 1.02 | S. cerevisiae deletion strains, locus YOR144C, strain elg1, stronger effect = lower value 1.03 | S. cerevisiae deletion strains, locus YOR184W, strain ser1, stronger effect = lower value 1.02 | S. cerevisiae deletion strains, locus YOR231W, strain MKK1, stronger effect = lower value 1.02 | S. cerevisiae deletion strains, locus YOR265W, strain rbl2, stronger effect = lower value 0.991 | S. cerevisiae deletion strains, locus YOR270C, strain vph1, stronger effect = lower value 1.04 | S. cerevisiae deletion strains, locus YOR290C, strain snf2, stronger effect = lower value 1.03 | S. cerevisiae deletion strains, locus YOR316C, strain cot1, stronger effect = lower value 1.02 | S. cerevisiae deletion strains, locus YPL051W, strain arl3, stronger effect = lower value 1.01 | S. cerevisiae deletion strains, locus YPL055C, strain LGE1, stronger effect = lower value 1.02 | S. cerevisiae deletion strains, locus YPL078C, strain atp4, stronger effect = lower value 0.994 | S. cerevisiae deletion strains, locus YPL106C, strain sse1, stronger effect = lower value 0.968 | S. cerevisiae deletion strains, locus YPL240C, strain hsp82, stronger effect = lower value 0.994 | S. cerevisiae deletion strains, locus YPL241C, strain CIN2, stronger effect = lower value 1.01 | S. cerevisiae deletion strains, locus YPL256C, strain CLN2, stronger effect = lower value 1.03 | S. cerevisiae deletion strains, locus YPR119W, strain clb2, stronger effect = lower value 1.02 | S. cerevisiae deletion strains, locus YPR141C, strain kar3, stronger effect = lower value 1.02 | S. cerevisiae deletion strains, locus YPR163C, strain tif3, stronger effect = lower value 1.04 | S. cerevisiae deletion strains, locus YPR167C, strain met16, stronger effect = lower value 1.02 | S. cerevisiae deletion strains, strain wtn01, stronger effect = lower value 1.02 | S. cerevisiae strains, strain wild type, stronger effect = lower value 1.02

Reference: PubChem BioAssay AID1159580 (chemical genetic matrix, 2015)
